Records with an inconclusive call do not appear. Unmarked numbers belong to inactive results. The source made the active and inactive calls. Calls come from the whole dose curve; as a rule, active = well fitted cell-killing curve with a large enough effect; inconclusive = small, poorly fitted or top-dose-only effect; inactive = flat fitted curve, though single readings scatter. Square brackets hold non-standard residues; d marks the D form. Peptide text beside a SMILES is read from it. * marks the point of attachment. ξ: configuration not given here. Hexanoyl = CCCCCC(=O)*; ξL = CC(C)CC(N)C(=O)O
Test: COV-362 Cancer Cell Toxicity qHTS against the NCATS CANVASS Library (AID 1347352)
Conditions: COV-362 viability, CellTiter-Glo luminescence, 72 h; series mostly up to 38.3 µM; activity change, negative = cytotoxicity: at the top concentration
In short: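 First, 1000 cells go into each well and rest for 4 hours. Next, an 11-point dilution range is pinned in. Plates then incubate 72 hours before CellTiter-Glo addition and luminescence reading.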
% is set by controls: 0 for no effect and ±100 for the full control effect.

SMILES	activity change, negative = cytotoxicity
CC(=O)N[C@H](C)c1nc(/C=C/C=C/C(=O)CC2CC(=O)CC[C@]2(C)O)cs1 (stereo partly specified)	-6.32%
CN1CC[C@]23c4ccccc4N[C@H]1[C@]21CCN(C)[C@H]3Nc2ccccc21	-5.91%
C/C=C1/C2=CCCN3C(=O)O[C@H]([C@H]1O)[C@H]23	-7.13%
O=C1CC(c2ccc(O)cc2)Oc2ccccc21 (stereo unspecified)	-18.1%
COc1c(O)cc(O)c2c(=O)cc(-c3ccccc3)oc12	-19.5%
CC[C@@H](C)[C@H]1NC(=O)C(CC(C)C)NC(=O)[C@@H](CC(C)C)NC(=O)[C@H](Cc2c[nH]c3ccccc23)NC(=O)CNC(=O)[C@@H](CC(N)=O)NC1=O (stereo partly drawn) (cyclo(GW[dL][ξL][dI][dN]))	-15.7%
Cc1cc(O)cc2c1C(=O)c1c(O)cc(O)cc1C2=O	2.88%
C=C(Cl)[C@](Cl)(CBr)CC[C@@H](Br)C(C)(C)Cl	-20.5%
CC[C@@H]1C[C@@]2(CC)OC(=O)[C@@]3(CC)[C@H](CC)[C@@H]1[C@@H]23	4.03%
C[C@@]12CCC[C@@](C)(C(=O)OP(=O)(O)OC[C@H]3O[C@@H](n4cnc5c(N)ncnc54)[C@H](O)[C@@H]3O)[C@H]1C[C@@H](O)[C@@]13C[C@@H](CC[C@@H]21)[C@](C)(O)C3	0%
CCC(C)=C1OC(=O)[C@H](C)[C@H](O)[C@H](Cc2cccnc2)NC(=O)C(NC(=O)c2ncccc2O)C(C)OC1=O (stereo partly specified)	-10.1%
O=C1OC(CCO)c2cccc(O)c21 (stereo unspecified)	-0.794%
CO[C@@H](C[C@@H](C)[C@@H](O)/C=C/C=C/CNC(=O)C(C)(C)[C@H](O)\C(C)=C/C=C\C=C\Cc1cnco1)[C@]1(O)[C@@H](C)C(=O)N(C)[C@@]12COC2=O	0.917%
O=C1CC(c2ccc(O)cc2)Oc2cc(O)cc(O)c21 (stereo unspecified)	0%
CN1CC[C@@]23c4ccccc4N[C@@H]1[C@@]21CCN(C)[C@@H]3Nc2ccccc21	-6.61%
C[C@@]12CCC[C@@](C)(C(=O)O)[C@H]1C[C@@H](O)[C@@]13C[C@@H](CC[C@@H]21)[C@](C)(O)C3	-2.4%
C/C=C(/CO)C(=O)O[C@@H]1[C@H](O)[C@@H](C(=O)OC)O[C@@H]2C[C@H]3OC(n4cnc5c(N)ncnc54)[C@H](OC)[C@H]3O[C@@]12O (stereo partly specified)	1.37%
C/C=C/[C@H]1[C@H]2C(=O)c3c(O)c(C)c(O)c(C)c3[C@]1(C(=O)O)C(=O)C=C2C	-0.892%
C=C1CCC2C(C)(C(=O)O)CCC(CC/C(C)=C/C(=O)NC(CCC(N)=O)C(=O)O)[C@@]2(C)C1 (stereo partly specified)	2.86%
C=C1[C@@]2(C)CC3C4(C)CCC(O)C(C)(C)C4CCC3(C)[C@]1(C(=O)OC)C(=O)C(C)(O)C2=O (stereo partly specified)	-0.756%
CC(C)=CCC[C@]1(C)[C@H]2CC(=O)[C@@]3(CO3)[C@@H]1C2	1.28%
CCCCCC(=O)N[C@@H](CC(C)C)C(=O)N[C@H](C=O)CCC(=O)O (Hexanoyl-Leu-Glu-aldehyde)	0%

Test: A2780 Cisplatin Sensitive Ovarian Cancer Cell Toxicity qHTS against the NCATS CANVASS Library (AID 1347353); note: nearly all actives have a fitted effect of over 60% in size; note: potency is the fitted concentration of half-maximal effect
Conditions: A2780 ovarian cancer viability, ATPLite luminescence, 72 h; series mostly up to 46.1 µM; activity change, negative = cytotoxicity: at the top concentration; outcome: at the top concentration
In short: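 Cells are plated at 750 per well and rest for 4 hours. Compounds are added across eleven concentrations, and incubated 72 hours before ATP is quantified by luminescence.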

SMILES	outcome	activity change, negative = cytotoxicity	Potency
CN1C(=O)C(=O)N2C(=C[C@]3(c4c[nH]c5ccccc45)c4ccccc4N[C@H]23)C1=O	inactive		
CN1CC[C@]23c4ccccc4N[C@H]1[C@]21CCN(C)[C@H]3Nc2ccccc21	inactive		
C/C=C1/C2=CCCN3C(=O)O[C@H]([C@H]1O)[C@H]23		-1.17%	
COC1C(C)OC(OCC23C[C@@H]4[C@H](C)CC[C@H]4C4(C=O)CC2C=C(C(C)C)C34C(=O)O)[C@@H](O)[C@H]1O (stereo partly specified)		-0.213%	
CN1CC[C@@]2([C@@]34CCN(C)[C@@H]3Nc3ccccc34)c3ccccc3N[C@@H]12	inactive		
CC[C@@H](C)[C@H]1NC(=O)C(CC(C)C)NC(=O)[C@@H](CC(C)C)NC(=O)[C@H](Cc2c[nH]c3ccccc23)NC(=O)CNC(=O)[C@@H](CC(N)=O)NC1=O (stereo partly drawn) (cyclo(GW[dL][ξL][dI][dN]))	inactive		
Cc1cc(O)cc2c1C(=O)c1c(O)cc(O)cc1C2=O	inactive		
C=C(C)C(=O)O[C@H]1C[C@@]2(C)OC(=CC2=O)/C(C)=C\[C@H]2OC(=O)C(=C)[C@H]12			662 nM (active)
C=C[C@]1(C)CC[C@@H]([C@H](C)C(=O)CC=C(C)C)O1	inactive		
CC[C@@H]1C[C@@]2(CC)OC(=O)[C@@]3(CC)[C@H](CC)[C@@H]1[C@@H]23	inactive		
[C-]#[N+][C@@]12C(=O)[C@@H]3[C@@H](O[C@@]4(C(=O)N(C)c5cccc1c54)C3(C)C)C(=O)[C@@]2(C)C=C	inactive		
COC(=O)c1cccc2oc(-c3cccc4oc(-c5c(C)cccc5O)nc34)nc12			3320 nM (active)
C[C@@]12CCC[C@@](C)(C(=O)OP(=O)(O)OC[C@H]3O[C@@H](n4cnc5c(N)ncnc54)[C@H](O)[C@@H]3O)[C@H]1C[C@@H](O)[C@@]13C[C@@H](CC[C@@H]21)[C@](C)(O)C3	inactive		
CCC(C)=C1OC(=O)[C@H](C)[C@H](O)[C@H](Cc2cccnc2)NC(=O)C(NC(=O)c2ncccc2O)C(C)OC1=O (stereo partly specified)		0.863%	
C[C@@]12CCC[C@@](C)(C(=O)O)[C@H]1CC[C@@]13C[C@@H](CC[C@H]12)[C@](C)(O)C3		-2.06%	
O=C1OC(CCO)c2cccc(O)c21 (stereo unspecified)	inactive		
C=C1C[C@]23C=CC(=O)[C@@](C)(CCCC(C)C(=O)N[C@@H](CO)C(=O)O)[C@@H]2C[C@@H]1CC3 (stereo partly specified)	inactive		

SMILES	outcome	activity change, negative = cytotoxicity	Potency
COc1cc2ccc(=O)oc2c(O)c1O[C@@H]1O[C@H](CO)[C@@H](O)[C@H](O)[C@H]1O	inactive [at 27.5 µM]		
C/C(=C\[C@@H](C)CC/C=C/CC/C=C/C(=O)O)[C@@H](O)[C@H](C)C(=O)CCCC1CC(=O)NC(=O)C1		4.2%	
CO[C@@H](C[C@@H](C)[C@@H](O)/C=C/C=C/CNC(=O)C(C)(C)[C@H](O)\C(C)=C/C=C\C=C\Cc1cnco1)[C@]1(O)[C@@H](C)C(=O)N(C)[C@@]12COC2=O	inactive		
O=C1CC(c2ccc(O)cc2)Oc2cc(O)cc(O)c21 (stereo unspecified)	inactive		
CN1CC[C@@]23c4ccccc4N[C@@H]1[C@@]21CCN(C)[C@@H]3Nc2ccccc21	inactive		
C[C@@]12CCC[C@@](C)(C(=O)O)[C@H]1C[C@@H](O)[C@@]13C[C@@H](CC[C@@H]21)[C@](C)(O)C3	inactive		
O=Cc1ccc2n1C[C@]1(OC2)O[C@H](CO)[C@@H](O)[C@@H]1O	inactive		
C=C[C@@]1(C)CC[C@@H]([C@H](C)C(C)=O)O1	inactive		
C/C=C(/CO)C(=O)O[C@@H]1[C@H](O)[C@@H](C(=O)OC)O[C@@H]2C[C@H]3OC(n4cnc5c(N)ncnc54)[C@H](OC)[C@H]3O[C@@]12O (stereo partly specified)		4.12%	
C/C=C/[C@H]1[C@H]2C(=O)c3c(O)c(C)c(O)c(C)c3[C@]1(C(=O)O)C(=O)C=C2C		-4.81%	
C[C@@]12C[C@@H](C[C@@H]3C(=O)O[C@@H](c4ccoc4)[C@H](OC(=O)c4ccccc4)[C@@H]31)OC2=O	inactive		
C=C1CCC2C(C)(C(=O)O)CCC(CC/C(C)=C/C(=O)NC(CCC(N)=O)C(=O)O)[C@@]2(C)C1 (stereo partly specified)	inactive		
C=C1[C@@]2(C)CC3C4(C)CCC(O)C(C)(C)C4CCC3(C)[C@]1(C(=O)OC)C(=O)C(C)(O)C2=O (stereo partly specified)	inactive		
CC(C)=CCC[C@]1(C)[C@H]2CC(=O)[C@@]3(CO3)[C@@H]1C2	inactive		
CCCCCC(=O)N[C@@H](CC(C)C)C(=O)N[C@H](C=O)CCC(=O)O (Hexanoyl-Leu-Glu-aldehyde)	inactive		
COc1ccc([C@@H]2c3cc4c(cc3C(=O)C(C)C2C)OCO4)cc1OC (stereo partly specified)	inactive		
CC1(C)CC[C@]2(CO)CC[C@]3(C)C(=CCC4[C@@]5(C)CC[C@H](O)C(C)(C)C5CC[C@]43C)C2C1 (stereo partly specified)	inactive		
